Source: PubChem BioAssay (Tox21)
Records with an inconclusive call do not appear. Entries that show only a call come without a potency. Active and inactive are the calls of the source. The call rests on the fitted dose curve; in most records, active means well fitted activation curve with a large enough effect in the signal ratio in the repeat runs (not every such curve was filed as active); inconclusive means weak or mixed curves, or effect the other way; inactive means flat fitted curve, though single readings scatter; the % refers to the signal ratio.

assay: qHTS assay to identify small molecule agonists of the endoplasmic reticulum stress response signaling pathway (AID 1159516); settings: ESRE-bla HeLa, ER stress beta-lactamase reporter, 5 h; series mostly up to 61 µM
Description: National Center for Advancing Translational Sciences [NCATS]
NIH Chemical Genomics Center [NCGC]
U.S. Environmental Protection Agency [EPA]
National Institutes of Environmental Health Sciences [NIEHS]
National Toxicology Program [NTP]
U.S. Food and Drug Administration [FDA]
Endoplasmic Reticulum (ER) plays an important role in cellular signaling, protein folding/maturation, stress response, lipid biosynthesis, calcium storage and release etc. Under stress conditions, proteins in ER misfold or unfold, and leading to the expression of ER stress responsive genes. ER stress has been associated with a variety of pathophysiological conditions such as cancer, inflammation, neurodegenerative diseases, diabetes, ischemic heart disease etc. To identify the compounds that induce ER stress response, an ER stress reporter cell line, CellSensor ESRE-bla HeLa (Life Technologies, Carlsbad, CA) containing a beta-lactamase reporter gene under control of the Endoplasmic reticulum Stress Response Element (ESRE) was used to screen Tox21 10K compound library.
Tox21 Assay Protocol Summary:
ESRE-bla HeLa cells were dispensed at 1,500 cells/6 uL of assay medium per well into black wall/clear-bottom 1536-well plates using a Multidrop Combi (ThermoFisher Scientific, Waltham, MA) dispenser. After the assay plates were incubated at 37 C and 5% CO2 for an overnight, 23 nL of compounds dissolved in DMSO, positive controls or DMSO only was transferred to the assay plate by a Pintool station (Kalypsys, San Diego, CA). The assay plates were incubated at 37 C and 5% CO2 for 5 hr. One uL of LiveBLAzer B/G FRET substrate (Life Technologies) was added using a Flying Reagent Dispenser (Aurora Discovery, San Diego, CA) and the plates were incubated at room temperature for 2 hr. Fluorescence intensity (405 nm excitation, 460 nm and 530 nm emissions) was measured using an Envision plate reader (PerkinElmer, Shelton, CT).

Structure (SMILES) | Potency
CCCCCCCCCCCCCO | inactive
CC(=O)O[C@]1(C(C)=O)CC[C@H]2[C@@H]3C=C(C)C4=CC(=O)CC[C@]4(C)[C@H]3CC[C@@]21C | inactive
O=C(O)COCCN1CCN(C(c2ccccc2)c2ccc(Cl)cc2)CC1 (stereo not given) | inactive
O=[Se](O)O | inactive
CCCOCCO | inactive
Cc1ccc(N)c([N+](=O)[O-])c1 | inactive
Cc1ccc(C(C)(C)C)cc1 | inactive
CC/C(=C(/CC)c1ccc(O)cc1)c1ccc(O)cc1 | inactive
Cc1ccc(C(C)(C)C)c(O)c1 | inactive
CCCCCC1C(=O)CCC1CC(=O)OC (stereo not given) | inactive
CC1(C)OC(=O)NC1=O | inactive
CCC/C=C/C=O | inactive
O=C1CCc2ccccc2O1 | inactive
CCO[Si](CCCNC(N)=O)(OCC)OCC | inactive
C/C=C/C(=O)N(CC)c1ccccc1C | inactive
CCCCCCCCCCC(CO)CCCCCCCC (stereo not given) | inactive
CN(C)CCCN1c2ccccc2Sc2ccc(Cl)cc21 | inactive
Clc1ccc(Sc2cc(Cl)c(Cl)cc2Cl)cc1 | inactive
Nc1ccc(N)c(Cl)c1 | inactive
C=C[C@H]1CN2CC[C@H]1C[C@H]2[C@H](O)c1ccnc2ccc(OC)cc12 | inactive

Structure (SMILES) | Potency
C=CCCCCCCCCCC | inactive
C=CC(C)(O)CCC=C(C)C (stereo not given) | inactive
CC1(C)C(C=C(Cl)Cl)C1C(=O)OCc1cccc(Oc2ccccc2)c1 (stereo not given) | inactive
COC(=O)c1ccc(C)cc1 | inactive
NCCS(=O)(=O)O | inactive
COC(=O)C(C)Oc1ccc(Oc2ncc(C(F)(F)F)cc2Cl)cc1 (stereo not given) | inactive
NCCN | inactive
CC(=O)OC(C)C | inactive
C=CC(=O)OCCCC | inactive
C=C1C[C@H]2[C@@H]3C=C(C)C4=CC(=O)CC[C@]4(C)[C@H]3CC[C@]2(C)[C@@]1(OC(C)=O)C(C)=O | inactive
CC(=O)[C@@]1(O)CC[C@H]2[C@@H]3C[C@H](C)C4=CC(=O)C=C[C@]4(C)[C@@]3(F)[C@@H](O)C[C@@]21C | inactive
CNC[C@H](O)c1ccc(O)c(O)c1 | inactive
O=C(CCCN1CCC(O)(c2ccc(Cl)cc2)CC1)c1ccc(F)cc1 | inactive
Nc1ccc2c(c1)C(=O)c1ccccc1C2=O | inactive
Cc1ccc(S(=O)(=O)O)cc1C | inactive
CCC(=O)O[C@H]1[C@H](O[C@@H]2[C@@H](C)[C@H](O[C@H]3C[C@@](C)(OC)[C@@H](O)[C@H](C)O3)[C@@H](C)C(=O)O[C@H](CC)[C@@](C)(O)[C@H](O)[C@@H](C)C(=O)[C@H](C)C[C@@]2(C)O)O[C@H](C)C[C@@H]1N(C)C | inactive
c1ccc2c(c1)[nH]c1ccccc12 | inactive
OCCNCCO | inactive
CC(=O)O[C@]1(C(C)=O)CC[C@H]2[C@@H]3C=C(Cl)C4=CC(=O)CC[C@]4(C)[C@H]3CC[C@@]21C | inactive
CN(Cc1cnc2nc(N)nc(N)c2n1)c1ccc(C(=O)N[C@@H](CCC(=O)O)C(=O)O)cc1 | inactive
